# Screening results as filed in PubChem.
# Only some compounds are listed: those with a hit (about 18% of all), similar ones and a draw of the others.
# CtBP-E1A inh – inhibitors of CtBP/E1A interaction. activity change, % (concentration not given with the values). AID 651724. 340,000 tested, 0.49% active. AlphaScreen GST-E1A/His-CtBP binding, 1536-well; active compounds read low; in the data active means activity change below about -65%; inconclusive means mostly about -30% to -63%
#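 Steps: dispense buffer (Tris pH 8.0, NaCl 300 mM, TCEP 1 mM, BSA, Tween 20); add 5X protein mix (GST-E1A, His-CtBP, 125 nM each); pin 23 nL compound; 2 h at 37 °C, dark; add 5X beads (50 ug/mL); 1 h; read.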
# Six1-Eya2 blk – inhibitors of human Six1/Eya2 interaction. Q15475+O00167. 360,000 tested, 0.56% active. AlphaScreen GST-Six1/His-Eya2 binding, biochemical; active compounds read low. activity change, % (no concentration beside the values); in the data active means activity change below about -65%; inconclusive means mostly about -30% to -63%
#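 AlphaScreen with GST-Six1 and His-Eya2 (5X mix: 250 nM and 500 nM), glutathione donor and nickel acceptor beads; buffer 50 mM Tris pH 8.0, 300 mM NaCl, 1 mM TCEP; 1 h at 37 C in the dark.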
# TDP1 inh – inhibitors of human tyrosyl-DNA phosphodiesterase TDP1; recombinant TDP1, AlphaScreen DNA substrate cleavage; Potency, µM (top dose mostly 130 µM), for the others: at the top dose activity change, negative = inhibition, most hits filed as inhibitors; 350,000 tested, 0.28% active; further: potency means the concentration at half of the fitted maximal effect; nearly all actives have a fitted effect of over 40% in size
# Target sequence (Q9NUW8 whole entry, looked up): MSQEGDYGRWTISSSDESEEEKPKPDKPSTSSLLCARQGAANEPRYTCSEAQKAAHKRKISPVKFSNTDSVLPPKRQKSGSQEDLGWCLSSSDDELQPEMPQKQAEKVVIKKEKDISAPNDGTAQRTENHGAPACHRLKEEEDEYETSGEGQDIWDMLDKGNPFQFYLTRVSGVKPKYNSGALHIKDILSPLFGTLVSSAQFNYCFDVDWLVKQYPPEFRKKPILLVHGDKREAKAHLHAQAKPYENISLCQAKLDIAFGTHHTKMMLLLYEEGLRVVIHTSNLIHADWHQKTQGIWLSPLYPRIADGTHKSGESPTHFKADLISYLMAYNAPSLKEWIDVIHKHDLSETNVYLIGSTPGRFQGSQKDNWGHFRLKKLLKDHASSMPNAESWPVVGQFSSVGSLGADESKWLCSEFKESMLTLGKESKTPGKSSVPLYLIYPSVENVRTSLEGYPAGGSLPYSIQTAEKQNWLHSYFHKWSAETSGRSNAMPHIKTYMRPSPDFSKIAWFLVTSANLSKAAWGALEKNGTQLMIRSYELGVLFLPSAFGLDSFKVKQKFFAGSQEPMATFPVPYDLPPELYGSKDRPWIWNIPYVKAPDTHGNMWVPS
#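 AlphaScreen read-out: signal falls as enzyme removes the 3' tyrosine-FITC from a 5'-biotinylated DNA oligo (15 nM, 5 min, RT). Enzyme was E. coli-made recombinant Tdp1 at 1 nM, exposed to compound for 15 min beforehand; beads 10 ug/ml, 10 min.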
# IL-1B inflam inh – blocks inflammasome-driven IL-1 beta release | THP-1 LPS/ATP IL-1B secretion, AlphaLISA, 16 h; active compounds read low | activity change, % at 57.5 µM | 360,000 tested, 4.7% active | AID 743279; in the data active means activity change below about -50%; inconclusive means mostly about -30% to -49%
#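 THP-1 cells pretreated 1 hr with compounds (up to 57.5 uM final), then stimulated with LPS (250 ng/mL final) plus ATP (1.25 mM final); secreted IL-1B measured by AlphaLISA after 16 hr, decreased signal indicating inhibition.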
# TDP1 cell CPT – growth inhibition of DT40 Tdp1-/-;hTDP1 cells with camptothecin (screen for TDP1 inhibitors). chicken DT40 Tdp1-/-;hTDP1 cells + 20 nM CPT, ATP luminescence, 48 h. Potency, µM (doses to about 46.2 µM), for the others: top-dose activity change, negative = growth inhibition, usual class: inhibitors. 420,000 tested, 12% active. AID 686979; further: potency means the concentration at half of the fitted maximal effect; nearly all actives have a fitted effect of over 55% in size
#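 Chicken DT40 Tdp1-/- cells complemented with human TDP1, 400 cells/well, exposed to compounds plus 20 nM camptothecin for at least 48 h at 37 C; viability read as ATP content by CellTiter-Glo luminescence.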
# DT40 TDP1 no CPT – qHTS for Inhibitors of human tyrosyl-DNA phosphodiesterase 1 (TDP1): qHTS in cells in absence of CPT. DT40 Tdp1-/- hTDP1 cells, no CPT, ATP luminescence, 48 h. Potency, µM (highest dose often 46.2 µM), without a hit: top-dose activity change, negative = growth inhibition, actives largely listed as inhibitors. 420,000 tested, 15% active; further: potency means the concentration at half of the fitted maximal effect; nearly all actives have a fitted effect of over 55% in size
#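 DT40 Tdp1-/-;hTDP1 cells, no CPT (DMSO vehicle only), 400 cells/well; compounds pin-transferred; ≥48 hr, 37 °C; CellTiter-Glo 30 min RT dark, luminescence read.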
# * = called active by the depositor; i = inactive; u = inconclusive; x = no result given. Unless noted, the call rests on the fitted dose curve; in most records, active means well fitted curve in the direction sought with a large enough effect; inconclusive means small, poorly fitted or top-dose-only effect, or another doubt; inactive means no such curve, though single readings can be large; an effect the other way counts as inactive or inconclusive. On the % scale 0 is the no-effect control and ±100 the full control effect.
SMILES,CtBP-E1A inh,Six1-Eya2 blk,TDP1 inh,IL-1B inflam inh,TDP1 cell CPT,DT40 TDP1 no CPT
COc1ccc2oc(-c3ccc(C)c(NC(=O)c4cccnc4)c3)nc2c1,x,x,-1%,x,-14%,1%
CN(C)S(=O)(=O)c1ccc(C(=O)Nc2nnc(-c3cccs3)o2)cc1,x,-14,8%,22,13µM*,23µM*
Oc1ccc(N=Nc2nc(-c3ccccc3)c(-c3ccccc3)[nH]2)cc1,-5,u,11%,0,u,23µM*
O=c1cc(-c2ccc(O)c(O)c2)oc2ccc3ccccc3c12,0,-2,x,7,u,15µM*
CCC1=Nc2cc(C(=O)NCc3ccco3)ccc2Sc2ccccc21,-14,-11,1%,73,3.3µM*,4.6µM*
O=C(C[n+]1cnn(CC(=O)c2ccc(Cl)cc2Cl)c1)c1ccc([N+](=O)[O-])cc1,4,-5,5%,-71*,u,u
CC12CCC=CC1C(c1ccc(F)c(Br)c1)N(Cc1ccccc1)C2=O (centres undefined),x,x,2%,x,x,x
O=C(c1cccc(F)c1)N1CCN(c2cc(N3CCCCC3)c(F)cc2[N+](=O)[O-])CC1,-4,-2,9%,-74*,18µM*,18µM*
COc1c(C)cccc1C(=O)Nc1ccc(Cl)c(-c2nc3cc(C)ccc3o2)c1,x,x,5%,x,15µM*,9.2µM*
COc1ccccc1C(=O)NCCC(=O)NNC(=O)C1COc2ccccc2O1 (centres undefined),-4,-2,-10%,-3,-3%,-2%
Cc1ccc(S(=O)(=O)N2CCN(CC(O)COc3ccccc3)CC2)cc1 (centres undefined),8,-4,3%,16,4%,-16%
Cn1c(=O)c2c(SCC(=O)N3CCOCC3)nc(CC(C)(C)C)nc2n(C)c1=O,x,x,5%,x,x,x
COc1ccc(NC(=O)c2cc(-c3ccc(C)o3)nc3ccccc23)c(OC)c1,x,-2,x,-19,u,12µM*
CCOC(=O)C1(CCOC)CCN(C/C=C/c2ccccc2OC)CC1,-2,-7,x,0,10µM*,10µM*
COC(=O)[C@@H](NC(=O)O[C@@H]1C(=O)c2cc(OC)ccc2O[C@H]1c1ccc(OC)c(Br)c1)C(C)C,x,x,4%,x,x,x
COc1ccc(NS(=O)(=O)c2cc(NC(=O)c3ccc(=O)[nH]n3)ccc2C)cc1,x,-15,-7%,47,18µM*,18µM*
O=C(c1ccc(=O)[nH]c1)N(Cc1ccco1)C1(C(=O)NC2CCCC2)CCCCC1,7,-3,4%,2,-25%,-3%
Cc1ccc(NC(=O)C2(NC(=O)c3ccccn3)CCCCC2)cc1Br,9,0,-3%,-10,21µM*,u
O=C(Cn1c2[n+](c3ccccc31)CC(O)CS2)c1ccccc1 (centres undefined),11,10,10%,26,21%,-1%
c1coc(C2=NCCc3ccccc32)c1,x,-5,x,4,-13%,3%
COc1ccc(C=O)cc1Cn1c(C)cc(C)c(C#N)c1=O,3,-5,2%,31,16µM*,16µM*
O=S(=O)(c1ccccc1)N1CCC2(CCCN(c3ccccn3)C2)CC1,x,x,x,x,u,21µM*
Cc1onc(-c2ccccc2)c1C(=O)N/N=C/c1ccc(O)c([N+](=O)[O-])c1,2,-1,5%,i,-17%,-22%
O=C(c1ccccc1)N(CCO)Cc1cc2cc3c(cc2[nH]c1=O)OCCO3,x,0,1%,32,-2%,-27%
O=C(O)/C=C\c1cc2c(cc1[N+](=O)[O-])OCO2,6,-1,-3%,4,3%,0%
SMILES,CtBP-E1A inh,Six1-Eya2 blk,TDP1 inh,IL-1B inflam inh,TDP1 cell CPT,DT40 TDP1 no CPT
C=CC[N@@+]12CC[C@]34c5ccccc5N5/C=C6\C7N(/C=C(\C53)[C@@H](C[C@@H]41)/C(=C/CO)C2)c1ccccc1[C@@]71CC[N@@+]2(CC=C)C/C(=C\CO)[C@@H]6C[C@@H]12 (some centres undefined),1,-5,x,-1,1%,11%
CCC(C)NC(=O)/C(=C/c1ccco1)c1ccccc1 (centres undefined),-1,-2,-4%,14,u,u
CCCCSCCCNC(=O)C1CCC(CNS(=O)(=O)c2ccccc2)CC1 (centres undefined),10,1,3%,-1,16µM*,u
Cc1cccc(NC(=O)COc2ccc(Br)cc2/C=N/O)c1,3,1,2%,-1,-28%,-30%
COC(=O)c1cc2ccc(OC)cc2c2cc(OC)c(OC)cc12,u,u,-5%,-61*,u,u
N#Cc1cnc2nc(SCc3ccccc3)nn2c1,6,10,x,-70*,-1%,u
Cc1cc(O)c(C(C)C)cc1N=Cc1ccccc1O,x,14,7%,-10,3.7µM*,4.6µM*
CCNc1oc(/C=C/c2ccc(OCC)cc2)nc1C#N,-13,0,x,-1,7.3µM*,8.2µM*
Cc1cc(C)c(OCC(=O)OC(C)C(=O)N2CCc3ccccc32)c(C)c1 (centres undefined),-5,3,-8%,1,16%,-10%
O=C(NC1CCCC1)C(c1ccco1)N1CCC(O)(c2ccc(Cl)cc2)CC1 (centres undefined),5,0,x,-6,23µM*,18µM*
O=C(CN1CCCC1)Nc1nc(-c2ccc3c(c2)CCN3C(=O)c2ccccc2F)cs1,-13,-29,x,-12,u,u
